# Tests used:
# Test in all cases: DAPPL (digital affinity profiling via proximity ligation, sequencing); 10 mM Tris-HCl pH 7.5, 50 mM NaCl, 1 mM DTT, 4% glycerol, room temperature, 30 min; GST-TFs on glutathione beads, 16-mer random dsDNA library, 0.1% formaldehyde crosslink after washing; high values mean tight binding
# FEV = molecular target: T1, FEV (Homo sapiens, UniProt Q99581 1-238); settings: protein: recombinant; tags: N-terminal GST; dsDNA, one strand shown
# T1 sequence: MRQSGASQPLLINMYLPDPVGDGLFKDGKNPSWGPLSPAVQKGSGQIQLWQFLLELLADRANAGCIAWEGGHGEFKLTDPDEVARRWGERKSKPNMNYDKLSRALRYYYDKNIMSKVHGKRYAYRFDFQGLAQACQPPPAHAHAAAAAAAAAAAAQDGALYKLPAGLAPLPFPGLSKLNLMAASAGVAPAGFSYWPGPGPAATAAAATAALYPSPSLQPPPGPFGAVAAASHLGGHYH
# In short: (§1)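 Human transcription factors fused to GST were expressed in yeast, captured on glutathione beads, given DNA barcodes and pooled with a GST-only negative control. Pools were incubated with 200 nmole of a 16-mer random double-stranded DNA library in Tris/NaCl/DTT/glycerol buffer at room temperature for 30 min. They were then washed, crosslinked with 0.1% formaldehyde, proximity-ligated (BsaI/T4 ligase, 1 h, 37 °C), PCR-amplified and sequenced on an Illumina NextSeq500. Binding signal is each 6-mer's read frequency for a factor divided by its frequency for the GST control.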
# ETV5 = ETV5 (Homo sapiens, UniProt P41161 1-510); settings: protein: recombinant; tags: N-terminal GST; dsDNA, one strand shown
# ETV5, sequence (P41161 whole entry): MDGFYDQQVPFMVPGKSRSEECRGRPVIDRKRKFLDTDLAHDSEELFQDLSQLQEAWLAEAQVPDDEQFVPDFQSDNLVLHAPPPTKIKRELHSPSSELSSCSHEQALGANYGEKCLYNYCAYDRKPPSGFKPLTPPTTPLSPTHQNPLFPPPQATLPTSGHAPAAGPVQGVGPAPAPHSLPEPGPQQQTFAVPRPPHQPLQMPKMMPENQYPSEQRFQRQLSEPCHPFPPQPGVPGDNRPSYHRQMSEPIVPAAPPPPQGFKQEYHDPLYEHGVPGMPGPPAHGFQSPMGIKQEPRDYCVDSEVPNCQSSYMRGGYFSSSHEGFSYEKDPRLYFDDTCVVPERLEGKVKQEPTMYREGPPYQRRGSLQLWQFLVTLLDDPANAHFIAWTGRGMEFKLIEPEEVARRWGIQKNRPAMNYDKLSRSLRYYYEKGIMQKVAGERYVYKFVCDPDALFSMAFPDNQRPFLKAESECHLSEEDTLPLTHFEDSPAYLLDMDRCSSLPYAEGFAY
# In short: as §1
# HSF1 = HSF1 (Homo sapiens, UniProt Q00613 1-529); settings: protein: recombinant; tags: N-terminal GST; chain copies: 3; dsDNA, one strand shown
# HSF1, sequence (Q00613 whole entry): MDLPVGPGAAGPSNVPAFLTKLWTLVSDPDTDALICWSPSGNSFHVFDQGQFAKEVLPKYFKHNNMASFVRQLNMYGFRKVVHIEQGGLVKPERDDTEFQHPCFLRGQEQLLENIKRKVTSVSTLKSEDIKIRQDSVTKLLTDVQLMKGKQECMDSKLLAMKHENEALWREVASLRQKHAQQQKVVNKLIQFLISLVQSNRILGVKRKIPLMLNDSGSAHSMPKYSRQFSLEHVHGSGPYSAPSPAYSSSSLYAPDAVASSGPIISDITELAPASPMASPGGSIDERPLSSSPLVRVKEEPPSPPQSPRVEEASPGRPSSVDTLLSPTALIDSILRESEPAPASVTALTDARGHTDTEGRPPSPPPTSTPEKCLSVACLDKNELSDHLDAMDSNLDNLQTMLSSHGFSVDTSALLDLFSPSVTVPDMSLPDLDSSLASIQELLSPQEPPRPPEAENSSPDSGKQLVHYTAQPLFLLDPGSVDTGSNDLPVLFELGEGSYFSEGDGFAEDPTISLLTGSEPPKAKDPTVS
# In short: as §1
# SPIC = molecular target: T2, SPIC (Homo sapiens, UniProt Q8N5J4 1-248); settings: protein: recombinant; tags: N-terminal GST; dsDNA, one strand shown
# T2 sequence: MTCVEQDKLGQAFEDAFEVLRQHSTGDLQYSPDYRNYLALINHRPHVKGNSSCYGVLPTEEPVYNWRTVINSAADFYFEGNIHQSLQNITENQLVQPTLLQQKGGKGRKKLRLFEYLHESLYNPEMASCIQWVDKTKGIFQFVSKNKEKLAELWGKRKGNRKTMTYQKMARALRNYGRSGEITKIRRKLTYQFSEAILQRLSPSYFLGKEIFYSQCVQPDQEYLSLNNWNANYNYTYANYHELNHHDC
# In short: as §1
# ELF4 = ELF4 (Homo sapiens, UniProt Q99607 1-663); settings: protein: recombinant; tags: N-terminal GST; dsDNA, one strand shown
# ELF4, sequence (Q99607 whole entry): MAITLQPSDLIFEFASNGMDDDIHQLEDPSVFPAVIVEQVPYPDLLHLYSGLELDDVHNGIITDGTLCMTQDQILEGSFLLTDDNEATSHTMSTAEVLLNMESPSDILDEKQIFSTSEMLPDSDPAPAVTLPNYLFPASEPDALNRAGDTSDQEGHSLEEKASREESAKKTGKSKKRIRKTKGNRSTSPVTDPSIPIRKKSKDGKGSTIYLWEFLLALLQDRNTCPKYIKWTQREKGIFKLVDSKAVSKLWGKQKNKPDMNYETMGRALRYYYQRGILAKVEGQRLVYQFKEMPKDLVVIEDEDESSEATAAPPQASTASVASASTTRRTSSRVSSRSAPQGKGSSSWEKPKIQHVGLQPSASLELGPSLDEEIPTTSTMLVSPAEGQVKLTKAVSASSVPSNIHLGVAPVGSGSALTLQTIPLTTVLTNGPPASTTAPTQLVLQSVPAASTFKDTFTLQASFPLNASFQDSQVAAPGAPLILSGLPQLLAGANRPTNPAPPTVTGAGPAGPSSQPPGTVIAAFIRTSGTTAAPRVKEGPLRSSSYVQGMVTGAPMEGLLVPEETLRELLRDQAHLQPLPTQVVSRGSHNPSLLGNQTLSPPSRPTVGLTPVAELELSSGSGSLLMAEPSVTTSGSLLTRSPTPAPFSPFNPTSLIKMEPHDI
# In short: as §1
# ELK4 = molecular target: T3, ELK4 (Homo sapiens, UniProt P28324-2 1-405); settings: protein: recombinant; tags: N-terminal GST; dsDNA, one strand shown
# T3 sequence: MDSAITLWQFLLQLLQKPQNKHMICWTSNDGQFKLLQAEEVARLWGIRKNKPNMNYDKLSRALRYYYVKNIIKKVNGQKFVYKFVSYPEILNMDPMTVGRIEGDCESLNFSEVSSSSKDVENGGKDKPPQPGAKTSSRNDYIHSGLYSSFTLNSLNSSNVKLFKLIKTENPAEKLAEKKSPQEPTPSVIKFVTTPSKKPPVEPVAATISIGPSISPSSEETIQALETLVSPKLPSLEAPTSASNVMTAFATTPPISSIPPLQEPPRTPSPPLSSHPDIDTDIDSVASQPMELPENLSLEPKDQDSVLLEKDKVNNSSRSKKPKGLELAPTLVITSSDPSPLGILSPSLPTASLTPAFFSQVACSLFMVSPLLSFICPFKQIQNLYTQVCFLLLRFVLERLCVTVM
# In short: as §1
# ETV2 = molecular target: T4, ETV2 (Homo sapiens, UniProt O00321 1-342); settings: protein: recombinant; tags: N-terminal GST; dsDNA, one strand shown
# T4 sequence: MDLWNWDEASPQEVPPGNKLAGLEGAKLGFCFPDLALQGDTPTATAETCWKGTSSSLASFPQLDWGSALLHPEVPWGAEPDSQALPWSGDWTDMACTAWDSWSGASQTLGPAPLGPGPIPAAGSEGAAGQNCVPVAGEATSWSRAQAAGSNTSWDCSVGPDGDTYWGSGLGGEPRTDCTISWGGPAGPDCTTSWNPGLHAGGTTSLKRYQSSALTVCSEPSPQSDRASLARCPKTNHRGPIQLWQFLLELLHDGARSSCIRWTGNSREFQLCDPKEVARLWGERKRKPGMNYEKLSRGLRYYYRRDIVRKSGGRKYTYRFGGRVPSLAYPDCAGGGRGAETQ
# In short: as §1
# ELF3 = molecular target: T5, ELF3 (Homo sapiens, UniProt P78545 1-371); settings: protein: recombinant; tags: N-terminal GST; dsDNA, one strand shown
# T5 sequence: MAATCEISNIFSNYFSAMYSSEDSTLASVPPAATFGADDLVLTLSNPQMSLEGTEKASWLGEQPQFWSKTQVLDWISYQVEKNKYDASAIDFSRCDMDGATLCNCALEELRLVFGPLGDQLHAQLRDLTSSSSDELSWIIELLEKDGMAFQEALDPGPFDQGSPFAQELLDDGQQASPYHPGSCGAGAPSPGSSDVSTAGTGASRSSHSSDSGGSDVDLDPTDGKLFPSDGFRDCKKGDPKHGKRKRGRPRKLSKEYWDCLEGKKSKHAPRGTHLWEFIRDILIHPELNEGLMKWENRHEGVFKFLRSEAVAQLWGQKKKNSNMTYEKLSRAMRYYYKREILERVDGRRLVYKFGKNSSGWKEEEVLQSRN
# In short: as §1
# CRX = CRX (Homo sapiens, UniProt O43186 1-299); settings: protein: recombinant; tags: N-terminal GST; dsDNA, one strand shown
# CRX, sequence (O43186 whole entry): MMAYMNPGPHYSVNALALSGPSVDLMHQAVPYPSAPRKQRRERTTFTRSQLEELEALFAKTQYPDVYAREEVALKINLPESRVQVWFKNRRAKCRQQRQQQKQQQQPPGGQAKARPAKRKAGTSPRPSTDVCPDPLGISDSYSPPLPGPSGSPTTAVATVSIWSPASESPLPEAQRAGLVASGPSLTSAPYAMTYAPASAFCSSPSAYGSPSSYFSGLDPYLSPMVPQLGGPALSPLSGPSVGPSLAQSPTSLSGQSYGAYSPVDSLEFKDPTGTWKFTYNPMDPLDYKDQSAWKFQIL
# In short: as §1
# ETV1 = ETV1 (Homo sapiens, UniProt P50549 1-477); settings: protein: recombinant; tags: N-terminal GST; dsDNA, one strand shown
# ETV1, sequence (P50549 whole entry): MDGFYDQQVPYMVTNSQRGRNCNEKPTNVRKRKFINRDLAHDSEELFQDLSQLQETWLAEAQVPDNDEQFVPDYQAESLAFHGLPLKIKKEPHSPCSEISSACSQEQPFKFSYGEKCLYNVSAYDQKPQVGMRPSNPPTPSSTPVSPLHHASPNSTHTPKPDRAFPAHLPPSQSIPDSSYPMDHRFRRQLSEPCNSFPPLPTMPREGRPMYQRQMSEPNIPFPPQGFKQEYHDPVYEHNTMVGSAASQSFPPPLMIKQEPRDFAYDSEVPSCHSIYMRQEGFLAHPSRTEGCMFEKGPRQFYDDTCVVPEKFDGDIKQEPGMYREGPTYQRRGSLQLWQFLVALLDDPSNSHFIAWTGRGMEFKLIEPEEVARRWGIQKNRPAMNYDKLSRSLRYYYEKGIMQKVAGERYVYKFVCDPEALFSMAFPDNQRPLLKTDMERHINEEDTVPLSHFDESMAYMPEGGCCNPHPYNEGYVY
# In short: as §1
# ERF = molecular target: T6, ERF (Homo sapiens, UniProt P50548 1-548); settings: protein: recombinant; tags: N-terminal GST; dsDNA, one strand shown
# T6 sequence: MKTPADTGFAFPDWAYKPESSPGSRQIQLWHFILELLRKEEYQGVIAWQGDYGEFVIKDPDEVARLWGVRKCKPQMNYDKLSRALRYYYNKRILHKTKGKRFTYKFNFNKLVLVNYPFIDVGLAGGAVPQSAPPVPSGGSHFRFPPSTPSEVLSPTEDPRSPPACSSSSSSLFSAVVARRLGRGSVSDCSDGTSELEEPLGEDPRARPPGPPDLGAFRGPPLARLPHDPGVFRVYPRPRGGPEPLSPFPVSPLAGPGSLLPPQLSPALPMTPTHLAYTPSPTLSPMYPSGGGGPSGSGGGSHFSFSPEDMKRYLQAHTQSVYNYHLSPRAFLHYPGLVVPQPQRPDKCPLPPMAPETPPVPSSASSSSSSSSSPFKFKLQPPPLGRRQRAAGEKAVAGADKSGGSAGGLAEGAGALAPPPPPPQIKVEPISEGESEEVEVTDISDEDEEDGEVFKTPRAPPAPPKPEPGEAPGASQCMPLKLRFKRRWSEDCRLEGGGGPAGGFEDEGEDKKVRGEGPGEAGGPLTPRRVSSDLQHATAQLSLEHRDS
# In short: as §1
# ETV3L = molecular target: T7, ETV3L (Homo sapiens, UniProt Q6ZN32 1-361); settings: protein: recombinant; tags: N-terminal GST; dsDNA, one strand shown
# T7 sequence: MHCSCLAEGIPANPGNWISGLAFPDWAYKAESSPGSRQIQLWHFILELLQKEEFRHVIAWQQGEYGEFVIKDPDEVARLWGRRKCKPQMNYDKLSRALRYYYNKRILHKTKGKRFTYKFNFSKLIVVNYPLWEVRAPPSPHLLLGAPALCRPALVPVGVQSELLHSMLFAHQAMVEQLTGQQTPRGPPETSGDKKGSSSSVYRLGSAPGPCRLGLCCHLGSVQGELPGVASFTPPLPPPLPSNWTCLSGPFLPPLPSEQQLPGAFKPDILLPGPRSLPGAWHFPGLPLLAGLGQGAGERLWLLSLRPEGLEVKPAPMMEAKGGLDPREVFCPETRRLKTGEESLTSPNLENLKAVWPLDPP
# In short: as §1
# ETS2 = molecular target: T8, ETS2 (Homo sapiens, UniProt P15036 1-469); settings: protein: recombinant; tags: N-terminal GST; dsDNA, one strand shown
# T8 sequence: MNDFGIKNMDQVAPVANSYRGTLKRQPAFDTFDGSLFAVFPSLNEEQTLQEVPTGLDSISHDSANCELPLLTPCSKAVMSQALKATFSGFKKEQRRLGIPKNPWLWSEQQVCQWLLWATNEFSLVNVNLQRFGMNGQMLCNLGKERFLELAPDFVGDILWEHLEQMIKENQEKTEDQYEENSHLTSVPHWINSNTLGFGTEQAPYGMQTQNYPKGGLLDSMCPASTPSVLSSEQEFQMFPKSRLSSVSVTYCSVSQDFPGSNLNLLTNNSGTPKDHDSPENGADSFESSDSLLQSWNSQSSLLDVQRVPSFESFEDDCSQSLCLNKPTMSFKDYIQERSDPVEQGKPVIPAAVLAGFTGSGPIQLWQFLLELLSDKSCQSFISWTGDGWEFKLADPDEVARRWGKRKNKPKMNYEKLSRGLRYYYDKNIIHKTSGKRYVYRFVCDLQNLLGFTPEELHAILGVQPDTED
# In short: as §1
# SPDEF = molecular target: T9, SPDEF (Homo sapiens, UniProt O95238 1-335); settings: protein: recombinant; tags: N-terminal GST; dsDNA, one strand shown
# T9 sequence: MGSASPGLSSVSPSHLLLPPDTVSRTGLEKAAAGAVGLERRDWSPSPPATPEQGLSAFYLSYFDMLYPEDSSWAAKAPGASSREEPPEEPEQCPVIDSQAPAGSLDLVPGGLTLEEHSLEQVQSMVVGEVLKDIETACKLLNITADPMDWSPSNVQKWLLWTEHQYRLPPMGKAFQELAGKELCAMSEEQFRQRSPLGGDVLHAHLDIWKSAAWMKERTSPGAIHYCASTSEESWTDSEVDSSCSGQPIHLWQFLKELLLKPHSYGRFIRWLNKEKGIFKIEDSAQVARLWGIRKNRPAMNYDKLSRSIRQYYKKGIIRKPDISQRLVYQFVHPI
# In short: as §1
# ETV7 = molecular target: T10, ETV7 (Homo sapiens, UniProt Q9Y603 1-341); settings: protein: recombinant; tags: N-terminal GST; dsDNA, one strand shown
# T10 sequence: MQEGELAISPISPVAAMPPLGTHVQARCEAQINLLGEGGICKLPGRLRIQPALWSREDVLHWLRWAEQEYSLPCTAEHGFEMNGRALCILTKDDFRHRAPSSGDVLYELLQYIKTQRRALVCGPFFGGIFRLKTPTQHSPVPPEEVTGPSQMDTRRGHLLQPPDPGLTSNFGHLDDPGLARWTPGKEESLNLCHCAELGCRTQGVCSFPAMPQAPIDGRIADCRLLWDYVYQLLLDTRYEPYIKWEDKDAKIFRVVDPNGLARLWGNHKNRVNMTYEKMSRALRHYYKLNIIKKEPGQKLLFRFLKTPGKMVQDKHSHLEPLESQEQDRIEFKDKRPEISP
# In short: as §1
# ELF5 = molecular target: T11, ELF5 (Homo sapiens, UniProt Q9UKW6-2 1-255); settings: protein: recombinant; tags: N-terminal GST; dsDNA, one strand shown
# T11 sequence: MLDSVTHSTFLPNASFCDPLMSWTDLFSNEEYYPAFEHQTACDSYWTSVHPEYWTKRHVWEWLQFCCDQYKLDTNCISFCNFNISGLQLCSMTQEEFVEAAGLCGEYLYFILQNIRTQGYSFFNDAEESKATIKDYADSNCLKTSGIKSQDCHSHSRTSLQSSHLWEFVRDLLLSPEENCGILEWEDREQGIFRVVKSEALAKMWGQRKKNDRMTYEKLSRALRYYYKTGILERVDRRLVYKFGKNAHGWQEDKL
# In short: as §1
# ETV3 = molecular target: T12, ETV3 (Homo sapiens, UniProt P41162-2 1-143); settings: protein: recombinant; tags: N-terminal GST; dsDNA, one strand shown
# T12 sequence: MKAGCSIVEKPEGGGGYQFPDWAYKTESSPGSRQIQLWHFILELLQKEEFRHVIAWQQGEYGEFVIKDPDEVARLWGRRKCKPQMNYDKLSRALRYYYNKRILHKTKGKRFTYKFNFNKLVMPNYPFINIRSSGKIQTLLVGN
# In short: as §1
# ETV6 = ETV6 (Homo sapiens, UniProt P41212 1-452); settings: protein: recombinant; tags: N-terminal GST; dsDNA, one strand shown
# ETV6, sequence (P41212 whole entry): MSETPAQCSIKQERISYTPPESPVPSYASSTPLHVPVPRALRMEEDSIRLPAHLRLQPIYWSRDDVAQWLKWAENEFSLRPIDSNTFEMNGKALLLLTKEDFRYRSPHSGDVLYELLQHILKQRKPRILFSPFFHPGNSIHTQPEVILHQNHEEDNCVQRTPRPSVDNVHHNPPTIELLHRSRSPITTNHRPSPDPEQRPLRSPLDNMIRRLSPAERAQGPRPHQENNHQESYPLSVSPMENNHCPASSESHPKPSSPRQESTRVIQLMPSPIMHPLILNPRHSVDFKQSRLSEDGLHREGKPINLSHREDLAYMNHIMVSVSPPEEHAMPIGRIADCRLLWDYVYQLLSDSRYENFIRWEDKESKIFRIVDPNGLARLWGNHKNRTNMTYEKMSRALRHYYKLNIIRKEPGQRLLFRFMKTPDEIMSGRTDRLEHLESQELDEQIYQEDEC
# In short: as §1
sequence,measurement,setting,value
CCGAAT,binding signal,FEV,"1.16 fold enrichment (6-mer frequency, TF over GST control)"
same,binding signal,ETV5,"1.14 fold enrichment (6-mer frequency, TF over GST control)"
same,binding signal,HSF1,"1.64 fold enrichment (6-mer frequency, TF over GST control)"
same,binding signal,SPIC,"1.29 fold enrichment (6-mer frequency, TF over GST control)"
same,binding signal,ELF4,"1.16 fold enrichment (6-mer frequency, TF over GST control)"
same,binding signal,ELK4,"1.06 fold enrichment (6-mer frequency, TF over GST control)"
same,binding signal,ETV2,"1.12 fold enrichment (6-mer frequency, TF over GST control)"
same,binding signal,ELF3,"1.16 fold enrichment (6-mer frequency, TF over GST control)"
same,binding signal,CRX,"1.33 fold enrichment (6-mer frequency, TF over GST control)"
same,binding signal,ETV1,"1.19 fold enrichment (6-mer frequency, TF over GST control)"
same,binding signal,ERF,"1.35 fold enrichment (6-mer frequency, TF over GST control)"
same,binding signal,ETV3L,"1.24 fold enrichment (6-mer frequency, TF over GST control)"
same,binding signal,ETS2,"1.22 fold enrichment (6-mer frequency, TF over GST control)"
same,binding signal,SPDEF,"1.17 fold enrichment (6-mer frequency, TF over GST control)"
same,binding signal,ETV7,"1.12 fold enrichment (6-mer frequency, TF over GST control)"
same,binding signal,ELF5,"1.1 fold enrichment (6-mer frequency, TF over GST control)"
same,binding signal,ETV3,"1.12 fold enrichment (6-mer frequency, TF over GST control)"
same,binding signal,ETV6,"1.22 fold enrichment (6-mer frequency, TF over GST control)"
